Screening data deposited in PubChem by National Center for Advancing Translational Sciences (NCATS).
Most compounds without a hit are left out; they make up all but 18% or so of the library.
HepG2 tox = qHTS for Inhibitors of TGF-b: Cytotox Counterscreen. Potency, µM (titrated, usually from 46.1 µM), without a hit: top-dose activity change, negative = cytotoxicity, most hits filed as cytotoxic. HepG2 CAGA-GFP viability, ATP luminescence, 18 h. 410,000 tested, 0.76% active; further: potency means the concentration at half of the fitted maximal effect
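CellTiter-Glo luminescence gave cytotoxicity after 18 hours at 37 degrees C. The cells were HepG2 CAGA-GFP in 1% FBS DMEM, stimulated with 500 pg/mL TGF-beta after compound addition. %Activity was normalised to no-cell wells (complete cell-killing) and DMSO (no toxicity), and curves were fitted and classified.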
TGFb inhibitor = qHTS for Inhibitors of TGF-b; HepG2 CAGA-GFP TGF-b/SMAD3 reporter, GFP fluorescence, 18 h; TGF-beta stimulated, 500 pg/mL final; AID 588855, 2011; Potency, µM (doses to about 46.1 µM), without a hit: at the highest dose activity, negative = inhibition, usual class: inhibitors; 410,000 tested, 1.2% active; further: potency means the concentration at half of the fitted maximal effect; on the % scale 0 is the no-effect control and ±100 the full control effect; nearly all actives have a fitted effect of over 65% in size
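HEPG2 CAGA-GFP cells (1000/well, DMEM with 1% FBS) were pre-incubated 2 h at 37 degrees C, given compound by pin tool, then stimulated with TGF-beta at 500 pg/mL final for 18 h before per-cell GFP fluorescence imaging.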
TDP1 cell noCPT = qHTS for Inhibitors of human tyrosyl-DNA phosphodiesterase 1 (TDP1): qHTS in cells in absence of CPT; 420,000 tested, 15% active; DT40 Tdp1-/- hTDP1 cells, no CPT, ATP luminescence, 48 h; Potency, µM (titrated, usually from 46.2 µM), for the others: top-dose activity change, negative = growth inhibition, hits mostly inhibitors; further: potency means the concentration at half of the fitted maximal effect; on the % scale 0 is the no-effect control and ±100 the full control effect; nearly all actives have a fitted effect of over 55% in size
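A cellular qHTS used chicken DT40 cells lacking endogenous Tdp1 but carrying stably transfected human TDP1. Compounds were applied without camptothecin, and cell growth kinetics were judged by ATP-dependent luminescence after ≥48 hr.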
DT40 TDP1 CPT = qHTS for Inhibitors of human tyrosyl-DNA phosphodiesterase 1 (TDP1): qHTS in cells in presence of CPT; 420,000 tested, 12% active; chicken DT40 Tdp1-/-;hTDP1 cells + 20 nM CPT, ATP luminescence, 48 h; Potency, µM (series often up to 46.2 µM), inactives show at the top dose activity change, negative = growth inhibition, usual class: inhibitors; further: potency means the concentration at half of the fitted maximal effect; on the % scale 0 is the no-effect control and ±100 the full control effect; nearly all actives have a fitted effect of over 55% in size
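Chicken DT40 Tdp1-/- cells stably complemented with human TDP1 were seeded at 400 cells/well in medium containing 20 nM camptothecin, exposed to pin-transferred compounds, and grown at 37 °C for at least 48 hr. Viability was read as ATP luminescence.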
IL-1B inflam inh = qHTS for Inhibitors of Inflammasome Signaling: IL-1-beta AlphaLISA Primary Screen. THP-1 LPS/ATP IL-1B secretion, AlphaLISA, 16 h; hits give low values. 360,000 tested, 4.7% active. activity change, % at 57.5 µM; in the data active means activity change below about -50%; inconclusive means mostly about -30% to -49%; further: on the % scale 0 is the no-effect control and ±100 the full control effect
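THP-1 cells pretreated 1 hr with compounds (up to 57.5 uM final), then stimulated with LPS (250 ng/mL final) plus ATP (1.25 mM final); secreted IL-1B measured by AlphaLISA after 16 hr, decreased signal indicating inhibition.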
TDP1 inh = qHTS Assay for Inhibitors of Tyrosyl-DNA Phosphodiesterase (TDP1); Tyrosyl-DNA phosphodiesterase 1 (Homo sapiens), Q9NUW8; recombinant TDP1, AlphaScreen DNA substrate cleavage; Potency, µM (top dose mostly 130 µM), without a hit: at the top dose activity change, negative = inhibition, most hits filed as inhibitors; 350,000 tested, 0.28% active; further: potency means the concentration at half of the fitted maximal effect; on the % scale 0 is the no-effect control and ±100 the full control effect; nearly all actives have a fitted effect of over 40% in size
Target sequence (Q9NUW8 whole entry, looked up): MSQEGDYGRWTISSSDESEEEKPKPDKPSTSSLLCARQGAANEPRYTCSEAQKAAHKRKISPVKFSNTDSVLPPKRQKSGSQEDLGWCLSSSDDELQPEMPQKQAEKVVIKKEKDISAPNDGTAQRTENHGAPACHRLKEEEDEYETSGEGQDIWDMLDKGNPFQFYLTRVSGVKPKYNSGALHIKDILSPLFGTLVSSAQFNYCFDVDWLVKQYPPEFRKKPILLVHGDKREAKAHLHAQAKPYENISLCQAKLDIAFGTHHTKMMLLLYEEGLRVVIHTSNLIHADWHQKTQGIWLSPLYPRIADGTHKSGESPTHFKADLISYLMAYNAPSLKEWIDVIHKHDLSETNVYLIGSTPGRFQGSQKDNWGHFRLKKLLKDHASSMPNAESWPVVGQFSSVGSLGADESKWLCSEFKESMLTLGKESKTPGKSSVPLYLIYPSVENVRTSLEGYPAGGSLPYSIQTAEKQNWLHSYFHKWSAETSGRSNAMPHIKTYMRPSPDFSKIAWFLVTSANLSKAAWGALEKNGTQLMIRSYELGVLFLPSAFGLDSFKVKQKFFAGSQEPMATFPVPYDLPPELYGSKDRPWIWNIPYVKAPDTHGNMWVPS
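Enzyme-compound mixtures sat 15 min at room temperature, followed by a 5 min reaction with 15 nM final substrate and 10 min with AlphaScreen beads. Recombinant human Tdp1 was used at 1 nM final.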
Starred values were filed as active, the others as inactive; ? = inconclusive; . = no result shown; [ ] = dose if it differs, or a comment. Unless noted, the call rests on the fitted dose curve; in most records, active means well fitted curve in the direction sought with a large enough effect; inconclusive means small, poorly fitted or top-dose-only effect, or another doubt; inactive means no such curve, though single readings can be large; an effect the other way counts as inactive or inconclusive.

SMILES | HepG2 tox | TGFb inhibitor | TDP1 cell noCPT | DT40 TDP1 CPT | IL-1B inflam inh | TDP1 inh
O=C(OCc1cccc(C(F)(F)F)c1)c1cc([N+](=O)[O-])ccc1N1CCOCC1 | 3% | ? | ? | ? | -60* | -5%
O=C(CCc1nnc2ccc(N3CCC4(CC3)OCCO4)nn12)NCc1ccccc1Cl | -5% | -4% | 4% | -13% | -3 | 0%
O=C(CCCOc1ccc(Cl)cc1Cl)NCCc1nnc2ccccn12 | 7% | 0% | -23% | -19% | 0 | -4%
Cc1ccnc2c1ccc1cccnc12 | -4% | -23% | 0.58µM* | 1µM* | -86* | -4%
Cc1nn(C)cc1C(=O)Nc1ccc2c(c1)OCCO2 | -7% | 10% | -13% | 0% | 8 | 10%[0.0935 µM]
Cc1ccc(NC(=O)CN(C)C(=O)Cc2coc3cc(C)c(C)cc23)cc1 | 0% | 2% | ? | ? | 38 | .
C/C(=N\Nc1cc(-c2ccccc2)nc(-c2ccccc2)n1)c1ccc(O)c(C)c1 | -111% | ? | ? | ? | -27 | -5%
CSc1cccc(NC(=O)CN(C)S(=O)(=O)c2ccc3c(c2)n(C)c(=O)c(=O)n3C)c1 | -16% | 3% | -25% | -16% | . | -1%
CCCCC(=O)N1c2ccccc2C(C)(c2ccccc2)CC1(C)C (stereo not drawn) | -17% | -15% | . | . | . | .
COc1cc(NS(C)(=O)=O)ccc1Nc1c2ccccc2nc2ccccc12 | -98% | ? | 0.13µM* | 0.21µM* | -105* | 12%
Cc1ccc(NS(=O)(=O)c2ccc(-c3cnc(C4CC4)o3)cc2)c(C)c1 | -68% | 13µM* | 1µM* | 1.5µM* | 35 | 6%
CCCc1c(OCC(O)COc2ccc3c(=O)cc(C(=O)O)oc3c2CCC)ccc(C(C)=O)c1O (stereo not drawn) | . | . | . | . | . | 4%
COc1ccc(CCN(C)c2ccc(S(=O)(=O)N3CCCC3)cc2[N+](=O)[O-])cc1OC | 10% | 0% | 12µM* | 16µM* | -15 | 3%
O=C(CCNC(=O)c1ccccc1Cl)Nc1nc(-c2ccccc2Cl)cs1 | -29% | ? | 18µM* | ? | -24 | 5%
CCc1ccc(OCC2Cn3c(nc4c3c(=O)[nH]c(=O)n4C)O2)cc1 (stereo not drawn) | -10% | -6% | 26µM* | ? | 13 | .
CCOc1ccc(-c2csc(Cn3c(CN4CCN(C)CC4)nc4ccccc4c3=O)n2)cc1 | -41% | ? | 8.2µM* | 7.3µM* | -75* | 5%
COc1ccc(-c2nc3ccc(NS(C)(=O)=O)cc3o2)cc1 | 3% | 32% | -16% | -10% | . | -11%
COC(=O)c1cc(OC)c(OC)cc1NC(=O)C1CCC(=O)N1S(=O)(=O)c1ccc(C)cc1 (stereo not drawn) | 4% | -2% | 18µM* | 21µM* | 11 | 4%
CC(C)N1CCN(c2ccc(OC[C@@H]3CO[C@@](Cn4cncn4)(c4ccc(Cl)cc4Cl)O3)cc2)CC1 | . | . | . | . | . | 6%[56.1 µM]
COc1cc2ncnc(NCc3ccc(Cl)cc3)c2cc1OC | -34% | -30% | ? | ? | -3 | -3%
CCOC(=O)C1(Cc2ccc(Cl)cc2)CCN(C(=O)c2cnc(C)cn2)CC1 | -1% | -2% | 23µM* | ? | 32 | .
S=C(NCCc1ccccc1)N1CCN(C(=S)NCCc2ccccc2)CC1 | -33% | 5% | -9% | -8% | 7 | -4%
S=C(NCc1ccncc1)Nc1ccc(Cl)c(Cl)c1 | -40% | ? | ? | ? | -61* | 3%
Cc1ccc(C(C)C)c(OCCCCN2CCNCC2)c1 | -41% | 2% | 16µM* | 15µM* | -58* | .
COc1ccc(-c2noc(CN(C(=O)C(C)Oc3ccc(C)cc3)C(C)C)n2)cc1 (stereo not drawn) | -26% | . | 15µM* | 16µM* | . | 0%
SMILES | HepG2 tox | TGFb inhibitor | TDP1 cell noCPT | DT40 TDP1 CPT | IL-1B inflam inh | TDP1 inh
Cc1ccc(NC(=O)Cn2c(-c3cncs3)nc3ccccc32)c(Br)c1 | -3% | 0% | ? | ? | . | 7%
O=C1C[C@@H](O)[C@@H](O)[C@@H]2[C@H]3C(=O)N(c4ccc(F)cc4F)C(=O)[C@@H]3CC[C@@H]12 | . | . | . | . | . | 6%[21 µM]
Cc1ccc(OCC(=O)c2cc(C)n(-c3ccccc3)c2C)c([N+](=O)[O-])n1 | -15% | ? | 15µM* | ? | -5 | 11%
COC(=O)[C@H]1C[C@H](OC(=O)NC2CCCC2)[C@@]2(O)CN(S(=O)(=O)c3ccc(C)cc3)CC2[C@H]1C(=O)OC (stereo partly drawn) | -9% | -4% | -28% | -11% | -18 | .
COc1ccc(NC(=O)c2cc(C3CCCCN3S(=O)(=O)c3ccc(C#N)cc3)on2)c(C)c1 (stereo not drawn) | -9% | 0% | ? | ? | -8 | .
COc1ccc(OC)c(S(=O)(=O)NCC(c2ccco2)N2CCc3ccccc32)c1 (stereo not drawn) | -24% | ? | ? | ? | -1 | -12%[0.505 µM]
COC(=O)[C@@]1(Cc2ccc(OC)cc2)[C@@H]2C(=CC(=O)[C@H]2CC(=O)C(=O)N2CCCC2)CN1C(=O)c1ccccc1 | -46% | ? | 16µM* | ? | -76* | 7%
COc1ccc2c(Sc3ccccc3)c(C(=O)NCc3cccc(OC)c3OC)[nH]c2c1 | 1% | -5% | ? | ? | . | 3%
CCCCOC(=O)n1c(=S)oc2cc(Cl)ccc21 | -26% | -2% | 23µM* | 8.2µM* | ? | 6%
C=C(C)CNC(=S)N/N=C(\C)c1ccc(OC)cc1 | -18% | ? | 2.9µM* | 3.7µM* | 0 | 7%
O=C(NNc1ccc(C(F)(F)F)cc1[N+](=O)[O-])c1ccc(NS(=O)(=O)c2ccc(F)cc2)cc1 | -12% | ? | 23µM* | ? | ? | 9%
COc1ccc(NS(=O)(=O)c2ccc(N3CCCC3)c(NC(=S)Nc3ccc(SC(F)F)cc3)c2)cc1 | 6% | -20% | 18µM* | 18µM* | -20 | 11%
COc1ccccc1-c1c(C)oc2c(CN3CCCCC3C)c(O)ccc2c1=O (stereo not drawn) | 9% | 1% | 13% | 3% | 17 | .
COc1ccc(OC)c(-c2nc(C(=O)NC3CCN(Cc4ccccc4)CC3)cc3c2[nH]c2ccccc23)c1 | -16% | 2% | 12µM* | 10µM* | -15 | .
O=C(Cn1cc(C(=O)c2ccco2)c2ccccc21)Nc1ccccc1C(F)(F)F | -51% | ? | -22% | -11% | . | -1%
COc1cccc(CNC(=O)Cn2nc(C)c3sc4ccccc4c3c2=O)c1OC | 6% | 9% | -13% | -12% | . | 14%
S=C(NCc1ccc(Cl)cc1)NC1CCN(Cc2ccccc2)CC1 | -64% | ? | 16µM* | 18µM* | -92* | 5%
